A short description of assay [1]: qHTS assay for small molecule agonists of the p53 signaling pathway (AID 651631; calls by dose curve; note: nearly all actives have a fitted effect of over 15% in size; note: potency is the fitted concentration of half-maximal effect). The method, boiled down: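 Stably transfected HCT-116 cells (beta-lactamase behind p53 response elements) get compounds after a 5 h settling period; 16 h later at 37 °C, FRET substrate is loaded and fluorescence read after 2 h.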
For orientation: In qHTS, concentration-response curves come from the screen itself.

The nature of assay [2]: qHTS assay for small molecules that induce genotoxicity in human embryonic kidney cells expressing luciferase-tagged ATAD5 (AID 651632). Note: nearly all actives have a fitted effect of over 15% in size. Note: potency is the fitted concentration of half-maximal effect. The method, boiled down: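 Genotoxicity read-out via ATAD5-luciferase: HEK293T cells, 16 hr compound incubation at 37C, Amplite detection.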
Assay [3] can be described thus: qHTS assay for small molecule agonists of the p53 signaling pathway - cell viability (AID 651633; calls by dose curve;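 note: p53RE-bla HCT reporter cells with a stable beta-lactamase p53 reporter; series mostly up to about 83 µM; nearly all actives have a fitted effect of over 30% in size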). The method, boiled down: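 Viability counter-read: CellTiter-Glo luminescence (30 min, room temperature) in the same p53RE-bla plates. These plates had been exposed to compounds for 16 h at 37 C.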
Assay [4] can be described thus: qHTS assay for small molecule disruptors of the mitochondrial membrane potential (AID 720635). Note: potency is the fitted concentration of half-maximal effect. The method, boiled down:
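Mitochondrial membrane potential tracked with Mito-MPS dye, red aggregates (ex 540/em 590 nm) against green monomers (ex 490/em 535 nm). Compound treatment 1 hr at 37C, dye 30 min in HepG2.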

Assay [5] can be described thus: qHTS assay to test for compound auto fluorescence at 590 nm (red) in HepG2 cells (AID 720674). In outline: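 We screened compounds on adherent HepG2 cells, incubating them for an hour at 37 C in 5% CO2 before reading emission at 590 nm under 540 nm excitation; values reflect equivalence to Rose Bengal sodium fluorescence.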
Assay [6] can be described thus: qHTS assay to test for compound auto fluorescence at 535 nm (green) in HepG2 cells (AID 720675).
Assay [7] can be described thus: qHTS assay to test for compound auto fluorescence at 460 nm (blue) in HEK293 cells (AID 720678). Note: potency is the fitted concentration of half-maximal effect. In outline:
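Measured: blue fluorescence (Ex 405/Em 460 nm) of compound-treated HEK293 cells, incubated overnight at 37C with 5% CO2 and scaled to triamterene equivalents.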

The nature of assay [8]: qHTS assay to test for compound auto fluorescence at 590 nm (red) in HEK293 cells (AID 720679). In outline:
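Using HEK293 cells at 2,000 per well, the screen added 23 nL of each compound after cell attachment and incubated overnight (37C, 5% CO2). The plate reader then captured red-label fluorescence, Ex/Em 540/590nm.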

Assay [9] in a line: qHTS assay for small molecule disruptors of the mitochondrial membrane potential - cell viability (AID 720634; calls by dose curve;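 note: human HepG2 liver cancer cells; series mostly up to about 83 µM; nearly all actives have a fitted effect of over 20% in size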). The method, boiled down: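 Human hepatoma HepG2 cells were treated for 1 hr with test chemicals, then given m-MPI dye and CellTiter-Glo. Cell viability reflects luminescence proportional to cellular ATP.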
Assay [10] can be described thus: qHTS assay for small molecules that induce genotoxicity in human embryonic kidney cells expressing luciferase-tagged ATAD5 - cell viability (AID 651634; calls by dose curve; note: nearly all actives have a fitted effect of over 25% in size; note: potency is the fitted concentration of half-maximal effect). In outline:
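Live-cell protease activity (CellTiter-Fluor, fluorescence) indicates viability. HEK293T cells with luciferase-tagged ATAD5; 15.5 hr compound treatment at 37C.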

Data on 15 compounds can be found in PubChem BioAssay (Tox21).

“And” between values parts separate entries of the source, which are not always exact repeats. Equal values may be shown once. Values without a mark were called inactive. Records with an inconclusive call do not appear. The source made the active and inactive calls. Unless noted, calls come from the whole dose curve; as a rule, active = well fitted curve in the direction sought with a large enough effect in the repeat runs; inconclusive = weak or mixed curves; inactive = no such curve, though single readings can be large; an effect the other way counts as inactive or inconclusive.
% is set by controls: 0 for no effect and ±100 for the full control effect; tags give direction and shape of the fitted curve or compound fluorescence and quenching.

Regarding `c1ccc(CCNc2nc(-c3ccccc3)cs2)cc1`, the Potency entry in [1], in assay [3] and in [7] was “inactive” throughout. The Potency was 3.35 µM (active) in assay [2] and 10.6 µM (active) in assay [4]. In addition, the compound was classed as inactive in assay [5], in assay [6] and in assay [8].
`Sc1nc(S)nc(S)n1`: the Potency result in assay [1], in assay [2], in assay [9] and in [7] was “inactive” each time. Besides, the compound was called inactive in assay [5], in assay [6] and in assay [8].
For `CC(C)C[C@H](NC(=O)[C@H](Cc1ccccc1)NC(=O)c1cnccn1)B(O)O`, the Potency in assay [1] is 15 nM (active) and 9.4 nM (active); in assay [2], 21.1 nM (active) and 18.8 nM (active); in assay [10], 376 nM (active) and 94.4 nM (active). The Potency result in assay [9], in assay [4] and in assay [7] was “inactive” throughout. Also, the call in [5], in assay [6] and in [8] was inactive.
In the case of `CCOc1cc(OCC)c(C(C)=O)cc1OCC`, the Potency entry in assay [1], in assay [2], in [3], in assay [9] and in assay [7] was “inactive” throughout. Also, the result in assay [5], in assay [6] and in [8] was inactive.
Take `C[C@H]1C[C@H]2[C@@H]3CCC4=CC(=O)C=C[C@]4(C)[C@@]3(F)[C@@H](O)C[C@]2(C)[C@@]1(O)C(=O)COP(=O)(O)O`: the Potency entry in [2], in assay [3], in [10], in assay [9], in [4] and in assay [7] was “inactive” throughout. The call in assay [5], in assay [6] and in assay [8] was inactive.
For `Cc1c(Cl)cccc1Nc1ccccc1C(=O)O`, the Potency in assay [1] is 21.1 µM (active); in assay [4], 11.9 µM (active). Moreover, the Potency result in assay [2], in assay [10], in assay [9] and in assay [7] was “inactive” each time. The outcome in assay [5], in assay [6] and in assay [8] was inactive.
With `CC(=O)CC/C=C(\C)CC/C=C(\C)CC/C=C(\C)CCC=C(C)C`, the Potency result in assay [2], in assay [3], in [10], in assay [9], in assay [4] and in [7] was “inactive” throughout. Further, the compound was classed as inactive in assay [5], in assay [6] and in assay [8].
For the compound `CCCCCCCCCCCCCCCCC(=O)O`, the Potency result in [2], in [3], in assay [10], in [9] and in assay [7] was “inactive” throughout. For the same compound, the outcome in [5], in [6] and in [8] was inactive.
Consider `CC(=O)S[C@H](C(=O)N[C@H]1Cc2ccccc2[C@H]2CCC[C@@H](C(=O)O)N2C1=O)C(C)C`, for which the Potency entry in assay [2], in assay [3], in [10], in assay [9], in [4] and in assay [7] was “inactive” each time. The compound was classed as inactive in [5], in assay [6] and in [8].
On to `CCCCCCCCNC`, for which the Potency entry in [2], in [3], in assay [10], in assay [9], in [4] and in [7] was “inactive” each time. Moreover, the compound was called inactive in assay [5], in assay [6] and in [8].
For the compound `O=c1c2ccccc2oc2ccccc12`, the Potency entry in assay [2], in assay [3], in assay [10], in assay [9], in assay [4] and in [7] was “inactive” in each case. Moreover, the call in [5], in assay [6] and in assay [8] was inactive.
For `O=C1OC(=O)C2CC=CCC12` (stereo not drawn), the Potency entry in [2], in assay [3], in assay [10], in [9], in assay [4] and in assay [7] was “inactive” each time. The compound was called inactive in [5] and in assay [8].
Turning to `NC(=O)c1cc[n+](CC2=C(C(=O)[O-])N3C(=O)[C@@H](NC(=O)Cc4cccs4)[C@H]3SC2)cc1`, the Potency entry in assay [2], in assay [3], in assay [10], in assay [9] and in [4] was “inactive” throughout. Moreover, in [5], the fluorescence, relative to Rose Bengal is -0.33% [at 18.6 µM]. The fluorescence, % of fluorescein control in assay [6] was -0.0242% [at 18.6 µM]. Moreover, the fluorescence, % of triamterene in assay [7] is 0.803% [at 18.6 µM]. For the same compound, the fluorescence, % of fluorescent control in assay [8] is 0.0624% [at 18.6 µM].
In the case of `CC[C@H](NC(C)C)[C@H](O)c1ccc(O)c2[nH]c(=O)ccc12`, the Potency entry in assay [2], in assay [3], in assay [10], in [9] and in [4] was “inactive” throughout. Besides, the compound was called inactive in assay [5], in assay [6] and in [8]. The Potency in assay [7] is 11.2 µM [fluorescent] (active).
Take `O=C(N[C@@H](Cc1ccccc1)[C@@H](O)C(=O)N1C[C@@H](O)[C@@H](O)C1)c1cc2cc(Cl)ccc2[nH]1`: the Potency entry in assay [2], in assay [3], in assay [10], in assay [9] and in assay [7] was “inactive” throughout. For the same compound, the compound was called inactive in assay [5], in [6] and in assay [8].
